High-throughput results (PubChem BioAssay)
Compounds with a hit are over-represented: about 3.4% of the library has one in this group of screens.
Giardia FBPA inh: inhibitors of Giardia lamblia fructose-1,6-bisphosphate aldolase. A8B2U2. purified Giardia FBPA. Potency, µM (doses to about 59.6 µM), without a hit: at the highest dose activity, negative = inhibition, most hits filed as inhibitors. actives 0.71% (n = 290,000). AID 2451; further: nearly all actives have a fitted effect of over 55% in size
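40 nM FBPA preincubated 10 min at RT with compound (up to 57.5 uM final), then substrate plus GAPDH/TPI/NAD/arsenate coupling and diaphorase/resazurin added. Fluorescence read after 20 min at RT, 525/598 nm.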
Sm TGR inh: S. mansoni TGR enzyme inhibition; Q962Y6; purified TGR, DTNB reduction, TNB absorbance 405 nm; Potency, µM (titrated, usually from 114 µM), for inactives: at the top dose activity change, negative = inhibition, actives largely listed as inhibitors; actives 3% (n = 360,000); AID 485364; further: nearly all actives have a fitted effect of over 60% in size
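TGR 20 nM + NADPH 100 uM (dispensed conc.), cpd preinc 15 min RT; start with NADPH (500 uM addition) then DTNB (15 mM addition). Kinetic TNB absorbance, 405 nm filter. Four-parameter Hill fit across titration.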
AmpC detergent: inhibitors of E. coli AmpC beta-lactamase with detergent; P00811; AmpC hydrolysis of nitrocefin, absorbance 480 nm, 0.01% Triton; Potency, µM (highest dose often 114 µM), without a hit: at the highest dose activity change, negative = inhibition, hits mostly inhibitors; actives 0.041% (n = 370,000);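 further: 0% = no-compound wells and -100% = no-enzyme wells; nearly all actives have a fitted effect of over 25% in size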
Target sequence (P00811 whole entry, looked up): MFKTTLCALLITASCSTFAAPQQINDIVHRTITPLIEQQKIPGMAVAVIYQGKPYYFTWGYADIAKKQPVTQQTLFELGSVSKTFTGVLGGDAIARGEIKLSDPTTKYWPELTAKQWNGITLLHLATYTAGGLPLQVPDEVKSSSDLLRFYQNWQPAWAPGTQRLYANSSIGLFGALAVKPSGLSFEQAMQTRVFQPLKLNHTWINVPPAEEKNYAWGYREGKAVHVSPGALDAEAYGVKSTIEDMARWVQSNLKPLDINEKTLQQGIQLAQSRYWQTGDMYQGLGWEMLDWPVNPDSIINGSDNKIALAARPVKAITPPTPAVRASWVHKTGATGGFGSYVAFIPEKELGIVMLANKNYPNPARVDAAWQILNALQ
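20 mM phosphate pH 7.0 + 0.01% (detergent screen) or 0.0001% Triton X-100; 5.3 nM AmpC reagent; cpd preinc 15 min RT; nitrocefin (800 uM stock) to start; A480 q20 s × 4 min; Activity was normalised to no-enzyme and no-compound control wells.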
AmpC inh no detg: blocks E. coli AmpC beta-lactamase in detergent-free assay; AID 485341; AmpC nitrocefin hydrolysis, absorbance 480 nm, 0.0001% Triton; Potency, µM (highest dose often 57.1 µM), without a hit: top-dose activity change, negative = inhibition, most hits filed as inhibitors; actives 0.52% (n = 330,000);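 further: plate controls were no compound for no effect and no enzyme for full effect; nearly all actives have a fitted effect of over 20% in size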
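20 mM phosphate pH 7.0 + 0.01% (detergent screen) or 0.0001% Triton X-100; 5.3 nM AmpC reagent; cpd preinc 15 min RT; nitrocefin (800 uM stock) to start; A480 q20 s × 4 min; Activity was normalised to no-enzyme and no-compound control wells.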
RE007 growth inh: less growth of the S. pombe RE007 Vpr strain; S. pombe RE007 Vpr strain, BacTiter-Glo ATP luminescence, 24 h; Potency, µM (highest dose often 92.2 µM), inactives show at the top dose activity change, negative = less growth, hits mostly inhibitors; actives 0.21% (n = 360,000); AID 651644; active means well fitted falling curve with a large enough effect; inconclusive means small, poorly fitted or top-dose-only effect; inactive means no such curve, though single readings can be large or run the other way; further: nearly all actives have a fitted effect of over 50% in size
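Fission yeast RE007 carrying one integrated HIV-1 vpr copy, seeded at OD 0.01 in PMG+AL medium with 23 nL pinned compound. Grown 24 h at 30 degrees; viability read by BacTiter-Glo luminescence after 5 min.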
* hit, by the source's call; ? = inconclusive; . = not tested or not shown; ! = not active in a repeat; [ ] = another dose, or the depositor's remark. Unless noted, the call rests on the fitted dose curve; in most records, active means well fitted curve in the direction sought with a large enough effect; inconclusive means small, poorly fitted or top-dose-only effect, or another doubt; inactive means no such curve, though single readings can be large; an effect the other way counts as inactive or inconclusive. Unless noted, on the % scale 0 is the no-effect control and ±100 the full control effect; potency means the concentration at half of the fitted maximal effect.

SMILES	Giardia FBPA inh	Sm TGR inh	AmpC detergent	AmpC inh no detg	RE007 growth inh
COc1cccc2c1CCCC2CCCN1CCN(C2CCCCC2)CC1 (centres undefined)	-14%	.	.	.	.
COc1ccc(N2C(=O)CC(Sc3nnc(-c4ccccc4F)n3C)C2=O)cc1 (centres undefined)	0%	2.8µM*	10%	-10%	-25%
CC(=O)Oc1cccc(N2C(=O)C3C(C2=O)C2C=CC3C23CC3)c1 (centres undefined)	3%	40µM*	?	-3%	-1%
Cc1nn(CC(=O)N2CCC(N3CCCCC3)CC2)c(=O)c2c1sc1ccccc12	1%	4%	-8%	1%	0%
CN=c1scc(-c2cccs2)n1/N=C/c1ccc(O)c(O)c1O	?	?	4%	?	-25%
Cc1cc(O)c(C(C[N+](=O)[O-])c2ccc(Cl)cc2Cl)c(=O)o1 (centres undefined)	10%	50µM*	0%	-29%	-10%
CCCNC(=O)C1(C)CCCN(C(=O)Cc2ccc(OC)c(OC)c2)C1 (centres undefined)	.	.	.	.	3%[18.4 µM]
O=[N+]([O-])c1c(O)c(Cl)cc(Cl)c1Cl (tested in a mixture with another compound)	.	.	.	.	-9%
CCCSCCCNC(=O)CN1C(=O)COc2ccc(S(=O)(=O)N3CCC(C)CC3)cc21	.	5.6µM*	9%	.	.
COc1ccc(C(=O)Oc2cc(-c3ccc(OC)c(OC)c3)cc(=O)c3c(C)oc(C)c23)cc1	.	?	15%	.	.
Cn1ccnc1Sc1cc(NCCCO)c([N+](=O)[O-])c2nonc12	-10%	0.71µM*	-1%	-26%	-1%
CCOc1ccc(-c2csc(NC(=O)C3CCCO3)n2)cc1 (centres undefined)	-2%	-4%	0%	8%	7%
Cc1ccc(CNC(=O)CSc2c3c(nc4cc(Cl)ccc24)CCCC3)o1	-10%	8.9µM*	-10%	-19%	-29%
O=[N+]([O-])c1ccc(-n2nnnc2-c2ccccc2)c([N+](=O)[O-])c1	?	18µM*	-8%	-7%	.
S=C(Nc1ccc(Cl)cc1)Nc1ccc2c(c1)OCCO2	.	?	-7%	-26%	8%
CCCc1cc(=O)[nH]c(SCc2nc(-c3ccccc3)no2)n1	.	9%	16%	.	.
C#Cc1ccc([C@@H]2C=C(C(=O)N3CCN(Cc4ccccc4)CC3)O[C@H](OCCCCO)C2)cc1	-7%	13µM*	5%	159%	.
CCOC(=O)C1=C(C)OC(N)=C(C#N)C1c1cc(C)sc1C (centres undefined)	-14%	22%	?	-14%	4%
CCOc1ccc2nc(SC3CC(=O)N(c4ccc(OC)cc4)C3=O)sc2c1 (centres undefined)	-1%	-31%	3%	-29%	-20%
CC1CCc2nn(CC(=O)NC3CCCC(C)C3C)cc2C1 (centres undefined)	2%	4%	-8%	1µM*	-19%
CC(=O)NCc1ccc(C(=O)CSc2nnc(-c3ccncc3)n2Cc2ccccc2)o1	-17%	35µM*	-12%	70%	4%
Cc1ccc(-c2csc(NC(=O)Cc3ccc(F)cc3)n2)o1	-19%	7.1µM*	9%	?	-17%
Cc1ccc(C)c(NC(=O)c2sc(Cl)nc2C)c1	1%	-7%	-23%	-16%	4%
CCOC(=O)c1c(NC(=O)COc2cccc(C)c2C)sc2c1CCCCC2	.	-3%	8%	.	.
O=C(CS(=O)c1ccc(C(F)(F)F)cc1[N+](=O)[O-])Oc1ccccc1 (centres undefined)	?	35µM*	6%	1%	45µM*
SMILES	Giardia FBPA inh	Sm TGR inh	AmpC detergent	AmpC inh no detg	RE007 growth inh
O=C(c1ccc(F)cc1)C1CCN(C(=O)c2c(F)cccc2F)CC1	12%	6%	?	0%	-6%
COc1ccc(NC(=O)c2c(NCc3ccc(C)o3)sc3c2CCCCC3)c(OC)c1	.	2.8µM*	-10%	.	.
O=C(CN1CCN(C(=O)c2ccco2)CC1)N1CCc2[nH]c3ccccc3c2C1	?	20µM*	7%	9%	-12%
CC(=O)N(Cc1ccc2c(c1)OCO2)C1CC(=O)N(CCc2ccccc2)C1=O (centres undefined)	4%	22µM*	-15%	15%	-7%
CCCCNc1cc(C(=O)O)cc(S(N)(=O)=O)c1Oc1ccccc1	9%	1%	0%	-11%	1%
CCOc1cc(CNc2ccc(O)cc2)ccc1OCc1ccc(Cl)cc1Cl	16µM*	?	0%	?	0%
